Laboratory results published in PubChem BioAssay (NCATS).
Inconclusive results are not listed. Entries that show only a call come without a potency. Unmarked numbers belong to inactive results. Calls of active or inactive are those of the source. Calls follow the shape of the dose curve; as a rule, active = well fitted inhibition curve with a large enough effect; inconclusive = small, poorly fitted or top-dose-only effect; inactive = flat fitted curve, though single readings scatter.

How the values were obtained:
[1] = qHTS profiling for inhibitors of Plasmodium falciparum proliferation (AID 504749); also: nearly all actives have a fitted effect of over 60% in size; conditions: P. falciparum in erythrocytes, SYBR Green DNA, 72 h
Outline: (§1)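 In a 72 h erythrocytic culture (37 C, humidified, 5% CO2) at 2.5% hematocrit and 0.3% starting parasitemia, compounds were tested; SYBR Green I in detergent lysis buffer stained parasite DNA overnight.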

[2] = system: 3D7; assay: as above; conditions: P. falciparum in erythrocytes, SYBR Green DNA, 72 h; series mostly up to 28.7 µM
Outline: as §1

[3] = system: 7G8; assay: as above; conditions: P. falciparum in erythrocytes, SYBR Green DNA, 72 h; series mostly up to 28.7 µM
Outline: as §1

[4] = system: AA1029; assay: as above; conditions: P. falciparum in erythrocytes, SYBR Green DNA, 72 h; series mostly up to 28.7 µM
Outline: as §1

[5] = system: AS120; assay: as above; conditions: P. falciparum in erythrocytes, SYBR Green DNA, 72 h; series mostly up to 28.7 µM
Outline: as §1

[6] = system: ATS189; assay: as above; conditions: P. falciparum in erythrocytes, SYBR Green DNA, 72 h; series mostly up to 28.7 µM
Outline: as §1

[7] = system: ATS95; assay: as above; conditions: P. falciparum in erythrocytes, SYBR Green DNA, 72 h; series mostly up to 28.7 µM
Outline: as §1

[8] = system: C2A; assay: as above; conditions: P. falciparum in erythrocytes, SYBR Green DNA, 72 h; series mostly up to 28.7 µM
Outline: as §1

[9] = system: CP185; assay: as above; conditions: P. falciparum in erythrocytes, SYBR Green DNA, 72 h; series mostly up to 28.7 µM
Outline: as §1

[10] = system: CP191; assay: as above; conditions: P. falciparum in erythrocytes, SYBR Green DNA, 72 h; series mostly up to 28.7 µM
Outline: as §1

[11] = system: CP192; assay: as above; conditions: P. falciparum in erythrocytes, SYBR Green DNA, 72 h; series mostly up to 28.7 µM
Outline: as §1

[12] = system: CP194; assay: as above; conditions: P. falciparum in erythrocytes, SYBR Green DNA, 72 h; series mostly up to 28.7 µM
Outline: as §1

[13] = system: CP201; assay: as above; conditions: P. falciparum in erythrocytes, SYBR Green DNA, 72 h; series mostly up to 28.7 µM
Outline: as §1

[14] = system: CP203; assay: as above; conditions: P. falciparum in erythrocytes, SYBR Green DNA, 72 h; series mostly up to 28.7 µM
Outline: as §1

[15] = system: CP211; assay: as above; conditions: P. falciparum in erythrocytes, SYBR Green DNA, 72 h; series mostly up to 28.7 µM
Outline: as §1

[16] = at 28.7 µM (top of the series), parasite line A
[17] = at 28.7 µM (top of the series), parasite line B
[18] = at 12.8 µM (top of the series), parasite line A
[19] = at 12.8 µM (top of the series), parasite line B
Potency is read from the fitted curve at half-maximal effect.

SMILES	activity, negative = inhibition [1, 16] [%]	activity, negative = inhibition [1, 17] [%]	Potency [2]	Potency [3]	Potency [4]	Potency [5]	Potency [6]	Potency [7]	Potency [8]	Potency [9]	Potency [10]	Potency [11]	Potency [12]	Potency [13]	Potency [14]	Potency [15]	Potency ([1]; parasite line A)	Potency ([1]; parasite line B)	activity, negative = inhibition [1, 18] [%]	activity, negative = inhibition [1, 19] [%]
CC(=O)OC1CN2CCC1CC2 (stereo unspecified)	-1.93	13.1	inactive	inactive	inactive	inactive	inactive	inactive	inactive	inactive	inactive	inactive	inactive	inactive	inactive	inactive	–	–	–	–
O=P(O)(O)C(Cl)(Cl)P(=O)(O)O	6.37	14	inactive	inactive	inactive	inactive	inactive	inactive	inactive	inactive	inactive	inactive	inactive	inactive	inactive	inactive	–	–	–	–
CCC1(c2ccccc2)C(=O)NC(=O)NC1=O	5.22	9.88	inactive	inactive	inactive	–	inactive	inactive	inactive	inactive	inactive	–	inactive	inactive	inactive	inactive	–	–	–	–
O=[N+]([O-])c1ccc(F)c([N+](=O)[O-])c1	14.6	11.6	inactive	inactive	inactive	inactive	inactive	inactive	inactive	inactive	inactive	inactive	inactive	inactive	inactive	inactive	–	–	–	–
O=[N+]([O-])C(Br)(CO)CO	4.06	-7.41	inactive	inactive	inactive	inactive	inactive	inactive	inactive	inactive	inactive	inactive	inactive	inactive	inactive	inactive	–	–	–	–
Oc1cccc[c]1[Hg][Cl]	–	–	8.91 µM (active)	1.78 µM (active)	11.2 µM (active)	7.94 µM (active)	12.6 µM (active)	10 µM (active)	12.6 µM (active)	7.94 µM (active)	10 µM (active)	15.1 µM (active)	–	–	–	9.53 µM (active)	5.01 µM (active)	6.31 µM (active)	–	–
NCC(O)c1cccc(O)c1 (stereo unspecified)	5.65	12	inactive	inactive	inactive	inactive	inactive	inactive	inactive	inactive	inactive	inactive	inactive	inactive	inactive	inactive	–	–	–	–
O=C1CCO1	-3.97	-7.7	inactive	inactive	inactive	inactive	inactive	inactive	inactive	inactive	inactive	inactive	inactive	inactive	inactive	inactive	–	–	–	–
O=C1CC[C@@]2(O)C3Cc4ccc(O)c5c4C2(CCN3CC2CC2)[C@H]1O5 (stereo partly specified)	9.65	8.16	inactive	inactive	inactive	inactive	inactive	inactive	inactive	inactive	inactive	inactive	inactive	inactive	inactive	inactive	–	–	–	–
CCOc1ccc2c3c1O[C@H]1[C@@H](O)C=C[C@H]4[C@@H](C2)N(C)CC[C@@]341	0.925	-4.11	inactive	inactive	inactive	inactive	inactive	inactive	inactive	inactive	inactive	inactive	–	inactive	–	–	–	–	–	–
CCC1(C)CC(=O)NC(=O)C1	–	–	inactive	inactive	inactive	inactive	inactive	–	inactive	inactive	inactive	inactive	inactive	inactive	inactive	inactive	–	–	7.23	5.64
N#CC(C#N)=Cc1cc(O)c(O)c(O)c1	–	–	10 µM (active)	4.47 µM (active)	12.6 µM (active)	8.91 µM (active)	–	–	10 µM (active)	8.91 µM (active)	–	13.5 µM (active)	15.1 µM (active)	–	–	13.5 µM (active)	11.2 µM (active)	11.2 µM (active)	–	–
CC(C)Nc1ccc(Nc2ccccc2)cc1	–	–	6.31 µM (active)	8.91 µM (active)	7.08 µM (active)	11.2 µM (active)	5.62 µM (active)	7.94 µM (active)	8.91 µM (active)	8.91 µM (active)	4.47 µM (active)	5.36 µM (active)	3.38 µM (active)	4.78 µM (active)	8.49 µM (active)	3.79 µM (active)	3.16 µM (active)	5.01 µM (active)	–	–
CN1C2CCC1CC(OC(c1ccccc1)c1ccc(Cl)cc1)C2 (stereo unspecified)	–	–	12.6 µM (active)	4.47 µM (active)	11.2 µM (active)	11.2 µM (active)	10 µM (active)	8.91 µM (active)	11.2 µM (active)	12.6 µM (active)	4.47 µM (active)	–	10.7 µM (active)	–	12 µM (active)	15.1 µM (active)	5.01 µM (active)	7.08 µM (active)	–	–
CN1c2ccccc2C(NCCCCCCC(=O)O)c2ccc(Cl)cc2S1(=O)=O (stereo unspecified)	2.2	-5.71	inactive	inactive	inactive	inactive	inactive	inactive	inactive	inactive	inactive	inactive	inactive	inactive	inactive	inactive	–	–	–	–
COC1=CC=C2[C@H]3Cc4ccc(OC)c5c4[C@@]2(CCN3C)[C@H]1O5	–	–	inactive	inactive	inactive	inactive	inactive	inactive	inactive	inactive	inactive	inactive	inactive	inactive	inactive	inactive	–	–	-6.15	12.3
Cn1sc(Cl)cc1=O	11.9	7.44	inactive	inactive	inactive	inactive	inactive	inactive	inactive	inactive	inactive	inactive	inactive	inactive	inactive	inactive	–	–	–	–
N#CN	10.5	6.79	inactive	inactive	inactive	inactive	inactive	inactive	inactive	inactive	inactive	inactive	inactive	inactive	inactive	inactive	–	–	–	–
CCCCNCC(O)c1ccc(O)cc1 (stereo unspecified)	-2.61	-2.79	inactive	inactive	inactive	inactive	inactive	inactive	inactive	inactive	inactive	inactive	inactive	inactive	inactive	inactive	–	–	–	–
ClC1C(Cl)C(Cl)C(Cl)C(Cl)C1Cl (stereo unspecified)	10.1	13.2	inactive	inactive	inactive	inactive	inactive	inactive	inactive	inactive	inactive	inactive	inactive	inactive	inactive	inactive	–	–	–	–
FC(F)OC(F)(F)C(F)Cl (stereo unspecified)	10.8	14	inactive	inactive	inactive	inactive	inactive	inactive	inactive	inactive	inactive	inactive	inactive	inactive	inactive	inactive	–	–	–	–
Cc1sc2ccccc2c1CC1=NCCN1	5.82	-2.48	inactive	10 µM (active)	inactive	inactive	inactive	inactive	inactive	inactive	–	inactive	inactive	inactive	inactive	inactive	–	–	–	–
Oc1cc(Cl)c(Cl)cc1Cl	4.1	-8.4	inactive	11.2 µM (active)	inactive	inactive	inactive	inactive	inactive	inactive	inactive	inactive	inactive	inactive	–	inactive	–	–	–	–
O=c1[nH]c(=O)n(Cl)c(=O)n1Cl	-5.08	11.2	inactive	inactive	inactive	inactive	inactive	inactive	inactive	inactive	inactive	inactive	inactive	inactive	inactive	inactive	–	–	–	–
